Screens: PubChem, several laboratories
MPTP block: mitochondrial permeability transition pore inhibitors, primary screen, biochemical, isolated mouse mitochondria, absorbance; inhibition, % at 10 µM; Ca2+ swelling absorbance, 30 min; hit rate 1.4% among 360,000;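 active = inhibition of 50% or more, scaled per plate between neutral and stimulator controls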;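 also: 0% = DMSO wells given calcium and 100% = 1 mM EGTA wells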
HSF1 inh: HSF1 inhibitors in luciferase reporter cells, primary screen, cell-based, NIH3T3, luminescence; hit rate 0.77% among 300,000; AID 2098, 2009; NIH3T3-HGL HSE-luciferase, MG132-induced, luminescence 8 h; hits give low values; activity change, negative = inhibition, % at 7.5 µM (by protocol);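 active = more than half of replicate wells show activity change below -50%, luminescence cut by over half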;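 also: luciferase reports HSF-1 transcriptional activity via heat shock element; 0% = median of DMSO wells and -100% = zero luminescence signal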
dFosB activator: activators of delta FosB homodimer, primary screen, biochemical, fluorescence polarization, TAMRA-CDK5 oligo, single point; hit rate 0.99% among 340,000; AID 493131, 2011; Protein FosB (Mus musculus), P13346; purified delta FosB; percent of positive-control signal above neutral wells; activation, % at 25 µM;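 active = mean activation above about 17%, with every replicate also reaching it, limit read from the data, passing the limit was not always enough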
Target sequence (P13346 whole entry, looked up): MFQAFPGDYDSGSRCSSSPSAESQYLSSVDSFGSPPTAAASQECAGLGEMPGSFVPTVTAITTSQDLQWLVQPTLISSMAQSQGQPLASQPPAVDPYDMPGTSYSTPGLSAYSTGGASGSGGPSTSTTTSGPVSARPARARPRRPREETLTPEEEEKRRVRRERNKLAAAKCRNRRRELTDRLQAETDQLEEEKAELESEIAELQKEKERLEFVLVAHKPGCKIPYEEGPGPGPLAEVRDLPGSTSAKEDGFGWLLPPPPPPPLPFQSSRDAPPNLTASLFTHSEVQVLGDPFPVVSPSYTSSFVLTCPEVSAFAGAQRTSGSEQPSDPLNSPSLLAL
HSF1 activator: HSF-1 activators, primary screen, NIH3T3-HGL cells, MG132 stress, luminescence, single point; NIH3T3-HGL HSF-1 luciferase reporter, 8 h; 100% = twice DMSO control signal; activation, % at 9 µM; hit rate 1.7% among 300,000;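 active = mean replicate activation of at least 50% with a set share of replicates each reaching 50%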;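 also: 0% = median of the neutral control wells and 100% = twice that signal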
HSP90 refold inh: HSP90 inhibitors, primary screen, cell lysate, luminescence. Rabbit reticulocyte lysate, luciferase refolding luminescence, 3 h. inhibition, % at 5.6 µM. hit rate 0.91% among 290,000. AID 1789, 2009;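 active = inhibition above the screen-wide mean plus 3 SD, computed separately per campaign, cut at about 16% in these data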;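 also: 0% = DMSO wells and 100% = 60 µM geldanamycin wells; inhibitors lower the luminescence because luciferase stays unfolded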
Platelet DG rel: inhibitors of platelet dense granule secretion, primary screen, cell-based, MLPCN, human platelets. human platelet-rich plasma, SFLLRN dense granule ATP release, luminescence. inhibition, %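 (compounds screened at 7.5 µM in platelet-rich plasma)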. hit rate 0.22% among 300,000. AID 1663, 2009;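 active = mean replicate score, as percent of positive control, at or above 50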
* = called active by the depositor. Compounds with a hit are over-represented: about 4.9% of the library has one in this group of screens.

What do the screens show for `CNc1cc(Cl)c2nonc2c1[N+](=O)[O-]`?
MPTP block: -1; HSF1 inh: 113; dFosB activator: -1; HSF1 activator: 168*; HSP90 refold inh: 4; Platelet DG rel: 6

What do the screens show for `Cc1ccc(N2C(=O)NC(=O)/C(=C\C=C\c3ccco3)C2=O)cc1C`?
MPTP block: -4; HSF1 inh: 90; dFosB activator: 0; HSF1 activator: 146*; HSP90 refold inh: 4; Platelet DG rel: 1

What do the screens show for `CCC1CN2CCc3cc(OC)c(OC)cc3C2CC1CC1NCCc2c1[nH]c1ccc(O)cc21` (stereo not drawn)?
MPTP block: 3; dFosB activator: 29*

How did O=C(C1CCCO1)N1CCC2(CC1)OCCO2 (stereo not drawn) do in these assays?
MPTP block: 0; HSF1 inh: -90*; dFosB activator: -9; HSF1 activator: -91; HSP90 refold inh: 4; Platelet DG rel: 16

How did Cc1cc(C)nc(-n2c(C)nc3cc(Cl)ccc3c2=O)c1 do in these assays?
MPTP block: 0; HSF1 inh: -78*; dFosB activator: 0; HSF1 activator: -83; HSP90 refold inh: -2; Platelet DG rel: -12

Results for CC1(C)C[C@H]2C=C(C=O)[C@]3(C=O)C[C@]3(C)[C@H]2C1 ?
MPTP block: -2; HSF1 inh: -76*; dFosB activator: 2; HSF1 activator: -79; HSP90 refold inh: -4; Platelet DG rel: 3

How did C=C1C(=O)O[C@@H]2C[C@@H](C)[C@@H]3C4OC4C(=O)[C@@]3(C)[C@@H](O)[C@H]12 (stereo partly drawn) do in these assays?
MPTP block: 0; HSF1 inh: 17; dFosB activator: -1; HSF1 activator: 29; Platelet DG rel: -1

What do the screens show for `Cc1cc(OCC(=O)O)c2c3c(c(=O)oc2c1)CCCC3`?
MPTP block: -3; HSF1 inh: -7; dFosB activator: -1; HSF1 activator: -1; HSP90 refold inh: 1; Platelet DG rel: 4

Results for COc1cccc(C2C([N+](=O)[O-])=C(N)Oc3c2c(=O)oc2ccccc32)c1 (stereo not drawn) ?
MPTP block: 11; HSF1 inh: 37; dFosB activator: -2; HSF1 activator: 59*; HSP90 refold inh: 1; Platelet DG rel: 2

How did CC(N)Cc1ccccc1Sc1ccc(O)cc1 (stereo not drawn) do in these assays?
HSF1 inh: -3; HSF1 activator: -20; HSP90 refold inh: 3; Platelet DG rel: 76*

What do the screens show for `CCNC(=O)[C@H]1O[C@@H](n2cnc3c(N)ncnc32)[C@H](O)[C@@H]1O`?
MPTP block: 1; HSF1 inh: -15; dFosB activator: 3; HSF1 activator: 3; Platelet DG rel: 84*

Results for O=C1NCN(c2ccccc2)C12CCN(C(c1cc3ccccc3o1)c1nnnn1Cc1ccccc1)CC2 (stereo not drawn) ?
MPTP block: 4

What do the screens show for `CCOc1ccc(NC(=O)c2c(O)[nH]c(=O)[nH]c2=O)cc1`?
MPTP block: -1; HSF1 inh: 5; dFosB activator: -4; HSF1 activator: -3; Platelet DG rel: 56*

How did CN(C)C(Cc1ccccc1)C(=O)c1ccccc1 (stereo not drawn) do in these assays?
MPTP block: -2; HSF1 inh: 0; dFosB activator: -1; HSF1 activator: 9; HSP90 refold inh: -4; Platelet DG rel: -6

Results for COc1cc2c(ccc3c4cc(OC)c(OC)cc4c[n+](C)c23)cc1O ?
MPTP block: 1; dFosB activator: 33*

Results for COc1ccc(-n2nnnc2C(CCSC)N2CCC3(CC2)C(=O)NCN3c2ccccc2)cc1 (stereo not drawn) ?
MPTP block: 1

How did CCCN(CC1CC1)CC(O)c1ccccc1 (stereo not drawn) do in these assays?
MPTP block: 1; HSF1 inh: 4; dFosB activator: -2; HSF1 activator: 16; HSP90 refold inh: -1; Platelet DG rel: -6

How did CCCCCn1c(NC(=O)c2ccco2)c(C(=O)OCC)c2nc3ccccc3nc21 do in these assays?
MPTP block: 3; HSF1 inh: 18; dFosB activator: -12; HSF1 activator: 40; HSP90 refold inh: 5; Platelet DG rel: 3
